Measured values reported in the supplement of paper PMC10849652.
The full data set covers some 8,800 targets. This sample favours those with a hit. About 0.5% of all pairs of compound and target were hits.

Tests used:
Assay in all cases: log2 fold change, soluble protein after heating vs DMSO (PISA); higher = thermal stabilisation; K562 lysate, 10 uM; active = over 0.2 and 3.5 SD of the protein, either way, in both replicates (recomputed)
[1] = compound: C=CC(=O)N1CCC[C@@H](n2nc(-c3ccc(Oc4ccccc4)cc3)c3c(N)ncnc32)C1 [ibrutinib]
Summary of the method: (§1)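 Dounce homogenisation of K562 pellets in PBS pH 7.4 with 1 mM MgCl2 produced a crude extract, used at 1 mg/mL protein. Exposure to 10 μM compound lasted 30 min, and aliquots were then heated for 3 min across 48°C-58°C, pooled and brought to 0.5% NP-40 at 4°C. The supernatant after 21,000xg for 90 min was quantified by TMTpro 16plex LC-MS/MS with channel sums equalised. Duplicate values are given as log-two fold change in thermal stability relative to solvent controls.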

[2] = compound: CC(=O)c1cnc2ccc(-c3cc(Cl)c(O)c(Cl)c3)nc2c1N[C@H]1CC[C@H](CN(C)C)CC1
Summary of the method: as §1

[3] = compound: CC(C)(C)Cn1c(N)nc2ccc(-c3[nH]c(C(C)(C)C)nc3-c3ccc(F)cc3)nc21 [ralimetinib]
Summary of the method: as §1

[4] = compound: CC(C)(O)CC(=O)NCCn1ccc2ncnc(Nc3ccc(Oc4cccc(C(F)(F)F)c4)c(Cl)c3)c21
Summary of the method: as §1

[5] = compound: CC(C)C1=C2N=C(C=C(N2N=C1)NCC3=CC=CC=C3)NCCCCCCN
Summary of the method: as §1

[6] = compound: CC1=C(C(CC(=O)N1)C2=CC=C(C=C2)C(F)(F)F)C(=O)NC3=C(C=C4C(=C3)C=NN4)F
Summary of the method: as §1

[7] = compound: CC1=C(C2=C(C=C1)C(=O)C3=CC=CC=C3N2CCCN)C
Summary of the method: as §1

[8] = compound: CC1=C(C=C(C=C1)NC(=O)C2=CC(=CC=C2)C(C)(C)C#N)NC3=CC4=C(C=C3)N=CN(C4=O)C
Summary of the method: as §1

[9] = compound: CC1=C(C=C(C=C1)NC(=O)C2=CC(=CC=C2)N(C)C)NC(=O)C3=CC=C(C=C3)O
Summary of the method: as §1

[10] = compound: CC1=CC=C(C=C1)SC2=C3C=C(SC3=CN=C2)C(=O)N
Summary of the method: as §1

[11] = compound: CCCS(=O)(=O)Nc1ccc(F)c(C(=O)c2c[nH]c3ncc(-c4ccc(Cl)cc4)cc23)c1F [vemurafenib]
Summary of the method: as §1

[12] = compound: CCCS(=O)(=O)Nc1ccc(F)c(C(=O)c2c[nH]c3ncc(Cl)cc23)c1F
Summary of the method: as §1

[13] = compound: CCN(CCCOc1ccc2c(Nc3cc(CC(=O)Nc4cccc(F)c4)[nH]n3)ncnc2c1)CCOP(=O)(O)O [barasertib]
Summary of the method: as §1

[14] = compound: CC[C@@H]1C(=O)N(C)c2cnc(Nc3ccc(C(=O)NC4CCN(C)CC4)cc3OC)nc2N1C1CCCC1
Summary of the method: as §1

[15] = compound: CC[C@@H]1C(=O)N(C)c2cnc(Nc3ccc(C(=O)N[C@H]4CC[C@H](N5CCN(CC6CC6)CC5)CC4)cc3OC)nc2N1C(C)C [volasertib]
Summary of the method: as §1

[16] = compound: CCn1c(C(=O)N(C2CC2)C2CC2)cc2c3c(ncn3C)c(Nc3cc(C)n(C)n3)nc21
Summary of the method: as §1

[17] = compound: CCn1cc(-c2ccnc3[nH]c(-c4cccc(CN(C)C)c4)cc23)c(-c2ccc(NC(=O)N(C)C)cc2)n1
Summary of the method: as §1

[18] = compound: CN1CCC(CNc2ccc3ncc(-c4cccc(OC(F)(F)F)c4)n3n2)CC1
Summary of the method: as §1

[19] = compound: CN1CCN(CCOc2cc(OC3CCOCC3)c3c(Nc4c(Cl)ccc5c4OCO5)ncnc3c2)CC1 [saracatinib]
Summary of the method: as §1

[20] = compound: CN1CCN(c2nc(C3=C(c4c[nH]c5ccccc45)C(=O)NC3=O)c3ccccc3n2)CC1 [sotrastaurin]
Summary of the method: as §1

Measured: log2 fold change

DTWD1 (UniProt Q8N5C7)
Sequence of UniProt Q8N5C7 (Q8N5C7 whole entry, looked up): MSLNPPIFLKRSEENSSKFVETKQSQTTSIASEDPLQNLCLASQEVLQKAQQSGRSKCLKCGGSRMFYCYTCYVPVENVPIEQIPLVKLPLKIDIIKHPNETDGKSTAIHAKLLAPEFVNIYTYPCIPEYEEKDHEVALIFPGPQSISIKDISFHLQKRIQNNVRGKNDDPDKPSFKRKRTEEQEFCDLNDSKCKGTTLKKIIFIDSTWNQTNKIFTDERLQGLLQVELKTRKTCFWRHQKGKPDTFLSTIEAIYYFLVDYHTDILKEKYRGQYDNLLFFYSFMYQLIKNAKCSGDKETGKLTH
inactive: [1] 0.013 | [2] 0.032 | [3] 0.005 | [4] 0.005 | [5] 0.034 | [6] 0.058 | [7] -0.019 | [8] 0 | [9] -0.02 | [10] -0.027 | [11] 0.028 | [12] 0.018 | [13] -0.005 | [14] 0.024 | [15] -0.036 | [16] 0.016 | [17] -0.026 | [18] -0.032 | [19] -0.033 | [20] 0.019

ETFRF1 (UniProt Q6IPR1)
Sequence of UniProt Q6IPR1 (Q6IPR1 whole entry, looked up): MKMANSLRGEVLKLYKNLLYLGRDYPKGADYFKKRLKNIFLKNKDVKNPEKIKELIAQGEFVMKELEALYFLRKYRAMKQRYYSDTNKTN
inactive: [1] 0.062 | [2] 0.028 | [3] -0.005 | [4] -0.044 | [5] -0.006 | [6] 0.049 | [7] -0.018 | [8] -0.071 | [9] 0.136 | [10] -0.02 | [11] 0.084 | [12] -0.003 | [13] 0.012 | [15] -0.03 | [16] 0 | [17] -0.005 | [18] -0.03 | [19] -0.01 | [20] -0.002

FASTKD2 (UniProt Q9NYY8)
Sequence of UniProt Q9NYY8 (Q9NYY8 whole entry, looked up): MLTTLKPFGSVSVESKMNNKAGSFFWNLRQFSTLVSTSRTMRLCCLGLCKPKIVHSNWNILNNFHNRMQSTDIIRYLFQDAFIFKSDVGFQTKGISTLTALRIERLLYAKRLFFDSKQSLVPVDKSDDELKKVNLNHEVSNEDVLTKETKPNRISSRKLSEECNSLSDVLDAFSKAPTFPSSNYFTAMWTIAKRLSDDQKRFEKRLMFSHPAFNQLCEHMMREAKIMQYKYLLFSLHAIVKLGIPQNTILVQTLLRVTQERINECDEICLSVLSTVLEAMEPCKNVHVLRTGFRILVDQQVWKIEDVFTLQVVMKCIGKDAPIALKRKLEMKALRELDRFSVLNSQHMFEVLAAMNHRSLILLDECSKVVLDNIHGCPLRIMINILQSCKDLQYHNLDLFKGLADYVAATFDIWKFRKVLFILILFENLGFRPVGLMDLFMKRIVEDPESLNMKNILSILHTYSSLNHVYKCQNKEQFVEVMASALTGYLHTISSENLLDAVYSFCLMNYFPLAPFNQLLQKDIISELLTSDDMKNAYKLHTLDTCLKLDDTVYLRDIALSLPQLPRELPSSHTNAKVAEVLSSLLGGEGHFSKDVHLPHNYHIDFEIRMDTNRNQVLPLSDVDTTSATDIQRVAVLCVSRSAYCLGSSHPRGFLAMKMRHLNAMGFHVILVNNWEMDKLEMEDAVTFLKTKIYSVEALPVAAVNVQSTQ
inactive: [1] -0.008 | [2] -0.006 | [3] -0.004 | [4] -0.039 | [5] -0.013 | [6] 0.003 | [7] -0.007 | [8] 0.034 | [9] -0.001 | [10] 0.024 | [11] -0.014 | [12] -0.002 | [13] 0.037 | [14] 0.004 | [15] -0.036 | [16] 0.011 | [17] -0.072 | [18] 0.03 | [19] 0.012 | [20] 0.014

G6PD isoform 2 (UniProt P11413)
Sequence of UniProt P11413 (P11413 whole entry, looked up): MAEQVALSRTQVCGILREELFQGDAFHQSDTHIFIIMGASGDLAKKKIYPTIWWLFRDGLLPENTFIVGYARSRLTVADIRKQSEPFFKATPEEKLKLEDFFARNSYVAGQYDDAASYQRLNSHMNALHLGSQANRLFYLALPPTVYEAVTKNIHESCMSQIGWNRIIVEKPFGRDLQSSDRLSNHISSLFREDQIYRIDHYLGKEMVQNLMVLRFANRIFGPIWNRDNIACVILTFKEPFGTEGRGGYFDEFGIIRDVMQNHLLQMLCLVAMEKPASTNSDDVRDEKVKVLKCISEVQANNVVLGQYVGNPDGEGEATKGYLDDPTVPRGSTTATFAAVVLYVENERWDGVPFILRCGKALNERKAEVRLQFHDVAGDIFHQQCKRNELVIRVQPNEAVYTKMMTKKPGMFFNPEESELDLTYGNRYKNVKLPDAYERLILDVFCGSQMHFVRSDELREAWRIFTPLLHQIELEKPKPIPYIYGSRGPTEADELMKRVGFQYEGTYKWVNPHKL
inactive: [1] -0.006 | [2] 0.001 | [3] 0.023 | [4] 0.012 | [5] 0.018 | [6] -0.02 | [7] 0.045 | [8] -0.002 | [9] 0.024 | [10] 0.003 | [11] 0.003 | [12] 0.008 | [13] -0.029 | [14] -0.02 | [15] -0.061 | [16] 0.016 | [17] 0.063 | [18] -0.04 | [19] 0.032 | [20] -0.017

EFCAB14 (UniProt O75071)
Sequence of UniProt O75071 (O75071 whole entry, looked up): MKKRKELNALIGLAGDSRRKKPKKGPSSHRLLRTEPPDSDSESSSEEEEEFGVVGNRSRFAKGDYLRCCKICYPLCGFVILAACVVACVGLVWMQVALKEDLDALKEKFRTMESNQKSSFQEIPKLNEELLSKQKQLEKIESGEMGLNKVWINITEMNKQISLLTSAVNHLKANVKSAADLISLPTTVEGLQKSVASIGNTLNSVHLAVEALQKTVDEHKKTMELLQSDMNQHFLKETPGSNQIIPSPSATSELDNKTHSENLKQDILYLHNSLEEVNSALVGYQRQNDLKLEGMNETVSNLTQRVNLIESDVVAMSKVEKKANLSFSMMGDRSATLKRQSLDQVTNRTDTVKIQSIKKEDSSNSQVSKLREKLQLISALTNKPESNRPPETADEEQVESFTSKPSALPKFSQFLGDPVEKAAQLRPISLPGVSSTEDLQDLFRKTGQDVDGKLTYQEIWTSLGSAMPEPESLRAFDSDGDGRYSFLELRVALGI
inactive: [1] 0.026 | [2] 0.015 | [3] 0.055 | [4] -0.075 | [5] -0.045 | [6] 0.077 | [7] 0.02 | [8] 0.011 | [9] 0.016 | [10] 0.012 | [11] 0.022 | [12] 0.001 | [13] -0.01 | [14] 0.039 | [15] 0.008 | [16] -0.042 | [17] -0.058 | [18] 0.047 | [19] 0.023 | [20] 0.005

GALNT2 (UniProt Q10471)
Sequence of UniProt Q10471 (Q10471 whole entry, looked up): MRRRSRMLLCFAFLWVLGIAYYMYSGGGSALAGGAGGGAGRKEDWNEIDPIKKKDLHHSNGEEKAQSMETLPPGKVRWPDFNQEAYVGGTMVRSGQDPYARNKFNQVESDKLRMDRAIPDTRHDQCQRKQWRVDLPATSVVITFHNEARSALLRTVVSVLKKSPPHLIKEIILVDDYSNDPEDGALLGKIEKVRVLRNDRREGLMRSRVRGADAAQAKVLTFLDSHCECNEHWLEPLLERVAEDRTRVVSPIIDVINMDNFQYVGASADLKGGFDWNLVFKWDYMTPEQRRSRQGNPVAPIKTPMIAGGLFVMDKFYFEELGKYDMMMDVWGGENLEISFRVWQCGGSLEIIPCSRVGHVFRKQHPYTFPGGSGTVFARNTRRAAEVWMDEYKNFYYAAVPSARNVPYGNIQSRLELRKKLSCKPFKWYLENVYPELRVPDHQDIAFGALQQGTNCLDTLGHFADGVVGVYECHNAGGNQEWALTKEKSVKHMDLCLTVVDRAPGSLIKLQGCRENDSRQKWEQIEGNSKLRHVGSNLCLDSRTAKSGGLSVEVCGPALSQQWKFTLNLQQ
inactive: [1] -0.004 | [2] 0 | [3] 0.006 | [4] 0.022 | [5] -0.005 | [6] 0.015 | [7] 0.031 | [8] -0.041 | [9] -0.012 | [10] -0.016 | [11] 0.013 | [12] 0.014 | [13] 0.003 | [14] -0.014 | [15] 0.002 | [16] 0.042 | [17] 0.065 | [18] 0.035 | [19] -0.004 | [20] 0.016

GAPDH (UniProt P04406)
Sequence of UniProt P04406 (P04406 whole entry, looked up): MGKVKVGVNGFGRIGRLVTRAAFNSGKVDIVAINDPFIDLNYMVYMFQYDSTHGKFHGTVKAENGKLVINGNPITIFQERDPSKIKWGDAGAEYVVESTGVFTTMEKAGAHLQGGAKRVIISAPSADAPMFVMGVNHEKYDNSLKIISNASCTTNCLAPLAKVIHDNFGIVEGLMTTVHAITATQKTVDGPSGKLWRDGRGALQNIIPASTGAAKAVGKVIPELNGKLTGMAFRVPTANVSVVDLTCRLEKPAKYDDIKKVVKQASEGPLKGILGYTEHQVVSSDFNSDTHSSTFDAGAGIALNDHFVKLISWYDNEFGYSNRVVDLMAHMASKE
inactive: [1] 0.037 | [2] 0.021 | [3] -0.006 | [4] 0.02 | [5] 0.008 | [6] -0.01 | [7] -0.008 | [8] -0.037 | [9] -0.014 | [10] 0.009 | [11] -0.031 | [12] 0.002 | [13] -0.016 | [14] -0.006 | [15] -0.002 | [16] -0.009 | [17] 0.042 | [18] -0.032 | [19] 0 | [20] -0.01
